# Results taken from PubChem BioAssay AID1508648 (National Center for Advancing Translational Sciences (NCATS), 2021).
# Inconclusive results are not listed. Unmarked numbers belong to inactive results. Calls of active or inactive are those of the source. The call rests on the fitted dose curve; in most records, active means well fitted cell-killing curve with a large enough effect; inconclusive means small, poorly fitted or top-dose-only effect, or effect the other way; inactive means flat fitted curve, though single readings scatter.
# Assay: Cell viability assay in S16 Pmp22-HiBiT cells - Confirmatory screen
# Details: S16 Schwann Pmp22-HiBiT viability, CellTiter-Glo, 24 h; series mostly up to 27.9 µM; activity change, negative = viability loss: at the top concentration
# Text: Assay Provider: Jim Inglese Ph.D. National Center for Advancing Translational Science, National Institutes of Health, Rockville, MD CMT is a heterogeneous group of neurological disorders that affect approximately 1 in 2,500 people. In particular, the most common form of CMT, CMT1A is genetically linked to the duplication of the PMP22 gene which leads to Schwann cell overexpression, thus manifesting itself as a typical case of dose-sensitive diseases. To identify small molecule compounds that can mediate the expression of PMP22 we developed a phenotypic assay screening strategy by utilizing genome editing techniques to construct Schwann cell lines containing novel reporter technology to monitor the transcriptional or translational regulation of PMP22. For high sensitivity we use a bioluminescent reporter system embedded in the 3' UTR of the PMP22 gene (S16(c9) Pmp22-F2sN) to identify compounds that inhibit gene expression. […] We can further discriminate the effect of all transcriptionally active molecules on PMP22 translation or stability with an assay that incorporates a short NLuc peptide (HiBiT) at the C-terminus of expressed PMP22 (S16(f8) PMP22-HiBiT) allowing alpha complementation and luminescence detection of membrane-associated PMP22 protein. These assays were screened against the NCATS Sytravon Library Collection. Miniaturization of these assays to 1536-well plate format for quantitative high throughput screening (qHTS) yielded rich data sets immediately from the qHTS assay (S16(c9) Pmp22-F2sN), when compared with data from a cell viability assay (Cell TiterGlo) to identify compounds that decreased the output signals through cellular toxicity to streamline the selection process of actives for subsequent characterization using the HiBiT assay (S16(f8) PMP22-HiBiT).
# Cell viability assay in S16 Pmp22-HiBiT cells PROTOCOL TABLE (format as described by Inglese J, Shamu CE and Guy RK. 2007) SEQUENCE No. (e.g., 1, 2, 3, etc.); PARAMETER (e.g., Cells, Incubation, Reagent, etc.); VALUE and DESCRIPTION. 1. Cells. Add 500-1,000 cells in 4 uL in growth media (DMEM High Glucose, No Phenol Red media + 10% heat-inactivated FBS + 1% Pen/Strep supplemented media) per well into Greiner 1536-well white/solid bottom high base, TC-treated plates. 2. Compounds. Library compounds and controls added at 23nL per well, transferred by Pin Tool. 3. Incubation. Incubate plates at 37C, 5% CO2, 95% RH for 24 h. 4. Reagent. Add 3uL CellTiter-Glo per well of Greiner 1536-well plates. 5. Incubation. Incubate plates at room temperature for 15 min., protect from light. 6. Detector. Luminescence measured using CCD-based camera (Viewlux). NOTES (numbers refer to Sequence numbers above; values are from representative experiments) 6. Luminescence Read: Clear filter; Exposure = 1 sec, Gain = High, Speed = Slow, Binning = 2X REFERENCES: 1. Inglese J, Shamu CE and Guy RK, Reporting data from high throughput screening of small molecule libraries, Nature Chemical Biology, 2007, 3(8): 438-441. doi.org/10.1038/nchembio0807-438 2. Yasgar A, Shinn P, Jadhav A, Auld DS, Michael S, Zheng W, Austin CP, Inglese J and Simeonov A, Compound Management for Quantitative High-Throughput Screening. J. Assoc. Lab. Auto., 2008, 13: 79-89. doi: 10.1016/j.jala.2007.12.004
SMILES,"activity change, negative = viability loss [%]",Potency
COc1ccc(Br)cc1CC1C(=O)Nc2ccccc21 (configuration not stated),-2.78,
O=C(Cn1c(-c2cccs2)cc2ccccc21)NCCCN1CCN(c2ccc(F)cc2)CC1,-19.8,
COc1ccccc1Nc1nn2c(=O)c3ccc(C(=O)Nc4ccc(F)cc4)cc3nc2s1,,7.24 µM (active)
CCS(=O)(=O)c1ncc(Cl)c(C(=O)Nc2c(C(=O)c3ccc(C)cc3)oc3ccccc23)n1,7.96,
COc1cccc(-n2c(SCC(=O)c3ccc(Cl)cc3)nc3c([nH]c4ccccc43)c2=O)c1,,10.2 µM (active)
COc1ccccc1Nc1c2c(nc3ccc(NC(=O)/C=C/c4cccc(OC)c4OC)cc13)CCCC2,,5.13 µM (active)
CCC(C)NC(=O)C1CCN(C(=O)c2cc3sccc3n2Cc2ccc(Cl)cc2)CC1 (configuration not stated),,11.5 µM (active)
